sPLA2-III inh = Blocks human group III sPLA2 activity. 370,000 compounds, 0.56% hits. inhibition, % at 12.2 µM. QFRET BODIPY PC-A2 liposome hydrolysis, fluorescence. Q9NZ20;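 active = inhibition above mean plus 3 SD of compounds lying within the high and low control bounds, cut at about 19% in these data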;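 also: 0% = median of test compound wells and 100% = no enzyme DMSO wells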
FAS TE block = inhibitors of human fatty acid synthase thioesterase domain | recombinant FAS-TE, OMFH fluorogenic substrate, fluorescence endpoint | inhibition, % at 15 µM | 360,000 compounds, 0.67% hits;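 active = compounds whose normalised, plate-corrected inhibition of enzyme fluorescence in the single-dose primary screen is 50% or more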;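 also: 0% = DMSO with enzyme and 100% = substrate without enzyme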
GRIN3A LBD mod = modulates the human NR3A ligand-binding domain | NR3A LBD differential scanning fluorimetry, Tm shift; 0% = protein alone, 100% = glycine-bound protein | Tm shift relative to glycine control, % at 25 µM | 340,000 compounds, 2.5% hits;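 active = melting temperature shift of at least 10% of the positive control shift, at one fixed dose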
ADAM17 inh = inhibitors of human ADAM17; P78536; recombinant ADAM17, EDANS/DABCYL FRET peptide cleavage; inhibition, % at 6.95 µM; 370,000 compounds, 0.83% hits; AID 720648;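 active = inhibition above the mean of compounds lying between control limits plus 3 SD, set per campaign, cut at about 8.5% in these data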;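 also: 0% = DMSO-only wells as the low control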
ADAM10 inh = inhibitors of human ADAM10 | O14672 | recombinant ADAM10, EDANS/DABCYL FRET peptide cleavage, 3 h | inhibition, % at 7 µM | 370,000 compounds, 0.62% hits | AID 720582;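 active = inhibition above a per-campaign cutoff equal to the mean of compounds falling between control-based bounds plus 3 SD, cut at about 20% in these data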;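 also: 0% = DMSO wells while the 100% control is not disclosed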
ADAM10 confirm = human ADAM10 inhibition, confirmation; 2,100 compounds, 1% hits; shares compounds with ADAM10 inh; inhibition, % at 6.95 µM; ADAM10 QFRET peptide cleavage, EDANS fluorescence; AID 743208;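 active = inhibition above about 20% chosen separately for each screening run, limit read from the data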;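 also: 0% = DMSO wells and 100% = marimastat wells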
ADAM17 counter = inhibits human ADAM17 in ADAM10 exosite counter-screen. shares compounds with ADAM10 inh. ADAM17 QFRET peptide cleavage, EDANS fluorescence. inhibition, % at 6.95 µM. 2,100 compounds, 0.5% hits. AID 743214;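 active = mean triplicate inhibition above the solvent-only control wells' mean plus 3 SD, cut at about 12% in these data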;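 also: 0% = DMSO wells and 100% = marimastat wells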
Numbers without * were called inactive; i = inactive; x = no result given. The list is not random: actives were taken first. Their share in the collection is about 4.3%.

SMILES	sPLA2-III inh	FAS TE block	GRIN3A LBD mod	ADAM17 inh	ADAM10 inh	ADAM10 confirm	ADAM17 counter
CCOc1ccc(NC(=O)c2ccc3c(=O)n(-c4ccc(OC)cc4OC)c(=S)[nH]c3c2)cc1	2	14	x	8	24*	1	0
Cc1ccc(C)c(-c2cc(C(=O)NCc3cccs3)c3ccccc3n2)c1	-7	24	-1	5	20*	5	2
Cc1ccc(-n2c(SCC(=O)Nc3ccc(Oc4ccccc4)cc3)nnc2-c2cccc(C)c2)cc1	0	x	x	-1	-8	x	x
CC(=O)CC[C@H]1CC[C@]2(CCCN(C(=O)c3ccco3)C2)O1	7	x	x	-3	-5	x	x
O=C(Nc1ccccc1)C1=C[C@H](c2ccc(C(F)(F)F)cc2)C[C@H](OCc2ccc(CO)cc2)O1	-15	x	8	8.6*	26*	7	3
O=C(Nc1ccc(OC(F)(F)F)cc1)Nc1c(-c2ccc(F)cc2)nc2ncccn12	-2	x	x	-6	-16	x	x
COc1cc(C(=O)NCC(=O)NCCN2C(=O)S/C(=C\c3ccccc3Cl)C2=O)cc(OC)c1OC	-16	10	-1	6	20*	0	0
COc1cc(NC(=O)c2cc(-c3ccccc3Cl)on2)cc(OC)c1OC	-8	35	-24	3	33*	4	1
Cc1ccc(S(=O)(=O)Nc2ccccc2-c2ccccc2NS(=O)(=O)c2ccc(C)cc2)cc1	-66	25	7	5	21*	0	0
O=C(N/N=C/c1ccc(Br)s1)c1cccs1	-5	0	6	-1	9	x	x
Cc1ccc(Oc2ccc(-c3nc(N)nc(N)n3)cc2)cc1C	-19	15	14*	5	20*	2	1
CC1(C)CC(=O)C=C(c2ccc(COC(=O)C(c3ccccc3)c3ccccc3)cc2)C1=O	-35	24	x	6	20*	3	0
O=c1c2ccccc2c(-c2ccc(O)cc2)nn1-c1cccc(C(F)(F)F)c1	-23	22	25*	12*	21*	6	2
CCCCNC(=O)C[C@H]1C(=O)N(CCCOC)C2=CCCCC[C@]21C(=O)OC	3	x	x	2	-2	x	x
CC(C)CNC(=O)c1cc([N+](=O)[O-])ccc1N1CCOCC1	8	-3	1	3	3	x	x
COc1ccc(C)cc1NS(=O)(=O)c1ccc(NC(=O)CN(c2cc([N+](=O)[O-])ccc2C)S(C)(=O)=O)cc1	-54	32	20*	9.1*	23*	5	1
CCOc1ccc(N2CC(C(=O)Nc3cccc(S(=O)(=O)N4CCCCC4)c3)CC2=O)cc1 (configuration not stated)	-1	6	-17	5	22*	1	0
O=C(COc1ccc(Cl)cc1Cl)OCC(=O)N1CCCc2ccccc21	-10	37	-12	8	21*	4	0
Cc1ccnc(NS(=O)(=O)c2cccc3nsnc23)c1	12	-3	1	0	20*	2	1
CCn1nc(C(=O)OC(C(=O)c2c[nH]c3ccccc23)c2ccccc2)c2ccccc2c1=O (configuration not stated)	-35	21	20*	7	24*	11	5
Cc1cc(C)cc(-n2c(SCC(=O)Nc3cccc(S(=O)(=O)NC4=NCCCCC4)c3)nc3ccccc3c2=O)c1	-8	48	-2	6	26*	4	1
COc1ccc2ccccc2c1C=NNC(=O)c1cc(-c2ccc(C)cc2)n[nH]1	-17	x	x	-20	-40	x	x
O=C(CSc1nc2ncccc2[nH]1)N1CCOCC1	2	x	x	-3	-11	x	x
O=C(COc1ccc(Cl)cc1)NNC(=O)c1ccc2c(=O)n3c(nc2c1)CCC3	-6	-1	-1	3	81*	2	1
COc1ccc(CNC(=O)c2ccc(-c3ccc(F)c(F)c3)c3ccoc23)cc1OC	-25	20	x	8	21*	9	2
SMILES	sPLA2-III inh	FAS TE block	GRIN3A LBD mod	ADAM17 inh	ADAM10 inh	ADAM10 confirm	ADAM17 counter
CC(C)(C)NC(=O)C(c1ccncc1)N(C(=O)Cn1nnc(-c2ccc(F)cc2)n1)c1ccccc1F (configuration not stated)	-3	-6	-1	0	-3	x	x
COc1ccc(C(=O)O[C@@H]2CCC[C@@]3(C(=O)N(Cc4ccccc4)c4ccccc43)[C@H]2NC(=O)CCc2ccccc2)cc1OC	-5	x	x	8	20*	5	2
CC(C)(C)c1ccc(Cn2nnc3c(=O)[nH]c(C4CCCN(C(=O)c5cccs5)C4)nc32)cc1 (configuration not stated)	-20	-24	-13	8	24*	1	0
CCN1C(=O)S/C(=C/c2ccc(Oc3ccc([N+](=O)[O-])cn3)c(OC)c2)C1=O	1	22	1	-1	6	x	x
COc1ccc(C(=O)Nc2ccccc2C(=O)N2CCOCC2)cc1OC	15	-3	1	2	21*	2	0
COc1cc(OC)cc(-c2cc3ccc(OC)cc3cn2)c1	-7	16	9	-2	-6	x	x
O=C1CC(c2ccccc2Oc2cccc(Cl)c2)C(n2cncn2)C(=O)C1C1NCCc2ccccc21 (configuration not stated)	-35	0	1	0	23*	-1	-1
COC(=O)/C=C1\Nc2ccc(Cl)cc2C(=O)NC1=O	7	x	x	-257	i	x	x
Cc1nn(-c2ccccc2)c(C)c1/C=N/NC(=O)c1cc(-c2ccccc2)n[nH]1	-5	4	9	0	0	x	x
CN(C(=O)[C@@H](C1CC1)[C@@H](O)c1ccc(Cl)cc1)c1ccccc1	-6	x	x	-2	1	x	x
Cc1ccc(CN2CCCCC(NC(=O)c3ccc(Br)cc3)C2=O)cc1 (configuration not stated)	9	x	x	2	10	x	x
CC1CCCCC1NC(=O)C1CC(=O)N(Cc2ccccc2)C1 (configuration not stated)	-6	-4	2	-6	54*	0	1
COc1ccc2c(C(c3ccccc3O)C3CCCN3S(=O)(=O)c3ccc(C)cc3)cn(C)c2c1 (configuration not stated)	-18	x	x	2	9	x	x
CCN(CC)c1ccc(/C=N/NC(=O)c2ccc3c(c2)OCCO3)cc1	4	16	-2	-6	-27	x	x
CC(COc1ccc(C#N)cc1)CN1CCC(C(O)(c2ccccc2)c2ccccc2)CC1 (configuration not stated)	-19	x	x	-4	-3	x	x
COC(=O)[C@H](CC(C)C)N1Cc2nnn(CC3CCCCC3)c2-c2ccccc2S1(=O)=O	1	x	x	0	4	x	x
CC(C)(C)OC(=O)N/N=C/c1ccc(N2CCOCC2)s1	10	-24	2	-9	-34	x	x

Bioassay records deposited in PubChem BioAssay by several laboratories.
